Out of some 110,000 compounds screened, about 230 (0.21%) showed an effect of 50% or more. Only a selection was taken, and strong results are over-represented in it overall.
molecular target: DPAP1 (Plasmodium falciparum, UniProt Q8IIJ9); assay: primary screen, percent inhibition; read by cleavage of a fluorogenic dipeptide substrate; higher = more effect of the substance; set-up: species or system P. falciparum D10 trophozoite lysates; single well
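Also: 30 min substrate incubation versus DMSO and 10 µM JCP410 controls.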

DPAP1, sequence (Q8IIJ9 whole entry, looked up): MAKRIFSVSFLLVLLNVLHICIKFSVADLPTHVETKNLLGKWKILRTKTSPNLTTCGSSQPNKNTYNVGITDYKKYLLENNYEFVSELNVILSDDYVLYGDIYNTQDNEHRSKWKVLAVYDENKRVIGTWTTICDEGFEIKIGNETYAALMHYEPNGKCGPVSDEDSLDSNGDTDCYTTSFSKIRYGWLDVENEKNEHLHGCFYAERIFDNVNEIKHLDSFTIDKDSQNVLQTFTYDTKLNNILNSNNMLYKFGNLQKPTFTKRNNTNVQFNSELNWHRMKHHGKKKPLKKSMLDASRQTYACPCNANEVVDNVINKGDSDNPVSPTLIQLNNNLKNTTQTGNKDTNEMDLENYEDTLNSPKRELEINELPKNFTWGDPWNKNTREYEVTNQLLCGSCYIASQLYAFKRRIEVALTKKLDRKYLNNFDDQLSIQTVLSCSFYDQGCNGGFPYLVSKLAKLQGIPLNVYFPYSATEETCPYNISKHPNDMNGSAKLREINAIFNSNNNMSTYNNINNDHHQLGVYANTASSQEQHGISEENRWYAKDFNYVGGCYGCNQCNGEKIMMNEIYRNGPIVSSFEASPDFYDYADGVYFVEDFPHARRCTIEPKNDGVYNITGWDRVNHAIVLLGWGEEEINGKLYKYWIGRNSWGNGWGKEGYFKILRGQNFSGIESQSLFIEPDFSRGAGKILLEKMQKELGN

SMILES | % Inhibition @ 10 uM [%]
CCc1ccc(CNC(=O)NCc2noc3ccc(C)cc23)cc1 | 2.19
NC(=O)/C=C/C(=O)Nc1ccccc1 | -3.13
CSc1ccc(C2CC(=O)N3CN(C)CSC3=C2C#N)cc1 (stereo not drawn) | 75
Cc1cc(C)c(C#N)c(SCc2ccccn2)n1 | 66.4
O=c1oc2c3c(c(Cl)cc2c2c1CCCC2)OCN(Cc1ccco1)C3 | 4.13
Cc1ccc2nc(C)n3c4ccccc4c(NC(=O)c4ccccc4)c3c2c1 | -6.87
CN(C1CCCCC1)S(=O)(=O)c1ccc(C(=O)Nc2nc(-c3ccccn3)cs2)cc1 | -1.4
COc1ccc2c(COc3ccc4c(=O)c(-c5ccccc5)coc4c3)cc(=O)oc2c1 | -2.91
CSCCCN(C)CCc1ccccn1 | -7.56
Cc1ccc(C)c(-c2csc(NC(=O)CSc3ccccc3)c2C(N)=O)c1 | 1.02
COCCN1C(=O)/C(=C/c2cccc(C)c2)S/C1=N\c1ccccc1 | 64.4
C=CCSc1nc(N)c(C#N)c(CC)c1C#N | 65.5
CCCCCCCc1c(C#N)c(N)nc(S)c1C#N | 71.3
Cc1cc2ccccc2n1-c1ccc(C(=O)N2CCCCCC2)s1 | 3.12
COCCN1C(=O)c2ccccc2C(C(=O)Nc2ccc(Cl)cn2)C1c1cccs1 (stereo not drawn) | 4.33
CCOc1cc(CN2CCSCC2)ccc1O | 96.4
CCCNC(=O)c1cc2n(n1)C(C(F)(F)F)CC(c1ccc(Br)cc1)N2 (stereo not drawn) | -0.67
N#Cc1c(C(F)(F)F)cc(-c2ccccc2)nc1SCc1nc(N)nc(N2CCOCC2)n1 | 5.18
CCc1c(C#N)c(S)nc2c1CCC2 | 88.7
CCCCCCc1c(O)nc(S)nc1O | 22.8
Cn1c2ccccc2c2cnn(CC(=O)N3CCN(c4ncccn4)CC3)c(=O)c21 | 53.7
CCOC(=O)/C=C(\C)N1N=C2c3ccc(OC)cc3CCC2C1c1ccc(F)cc1 (stereo not drawn) | -1.77
CNS(=O)(=O)c1cn(CC(=O)NCc2ccccn2)cc1S(=O)(=O)NC | -7.87
CC(C)Cc1c(C#N)c(SCC(N)=O)nc2c1CCCC2 | 9.71
Cc1ccc(-c2cc(C(F)F)n3ncc(C(=O)N4CCc5ccccc5C4)c3n2)cc1 | 0.778
CC(C)Cc1c(C#N)c(N)nc2sc(C#N)c(N)c12 | 5.2
C#CCN1C(=O)C(O)(CC(=O)c2ccc3ccccc3c2)c2ccccc21 (stereo not drawn) | -20.7

SMILES | % Inhibition @ 10 uM [%]
O=C1c2cccnc2C(=O)N1Cc1ccc(S(=O)(=O)NCCc2ccc(Cl)cc2)s1 | -3.66
Cc1ccc(N2C(=O)C3C4c5ccccc5C(C(C)O)(c5ccccc54)C3C2=O)cc1 (stereo not drawn) | 53.4
CCOc1ccc(C(=O)CCNC(CC(=O)O)C(=O)O)cc1 (stereo not drawn) | 42.3
COc1ccc(C(=O)CCN(C)CC(=O)O)cc1 | 55.8
CSc1nc(N)c2c3c(sc2n1)CN(Cc1ccccc1)CC3 | -1.66
CC[C@H](C)[C@H](NC(=O)Cc1ccncc1)C(=O)N[C@@H](CCc1ccccc1)C(=O)CO | -4.17
Cc1cccc(-n2c(C)cc(/C=C3\C(=N)N4N=C(S(C)(=O)=O)SC4=NC3=O)c2C)c1 | 52.6
N#Cc1c(C(F)(F)F)cc(-c2ccccc2)nc1S | 73.6
Cc1nc2scc(C)n2c(=O)c1S(=O)(=O)NC1CCN(Cc2ccccc2)CC1 | -3.32
CC(C(=O)O)c1cc(C(=O)c2ccccc2)sc1-c1ccccc1 (stereo not drawn) | 6.08
CCOc1ccc(C2CC(=O)N3C(=C2C#N)SCC3(O)c2ccc(OCC)cc2)cc1 (stereo not drawn) | -0.0235
COc1ccc(C(=O)NCc2nnc(SCC(=O)NCC3CCCO3)o2)cc1 (stereo not drawn) | 8.26
CCOC(=O)N1CCC(NC(=O)Cc2cn(C)c3ccccc23)CC1 | -2.41
CCCC(=O)NCCc1nc2ccccc2n1CC(C)C | 0.121
CCC1(C)Cc2c(sc3nc(S)nc(N)c23)CO1 (stereo not drawn) | 62.9
CCn1nc(C)c(C(=O)Nc2ccn(Cc3ccccc3)n2)c1C | 3.21
O=C(c1ccco1)N1CCN(C2CCC(c3ccccc3)CC2)CC1 (stereo not drawn) | -0.274
COc1ccc(CCNC(=O)CN2C(=O)c3ccccc3C2=O)cc1 | 1.33
COCCOC(=O)N/C=C\c1nc(O)c2ccccc2n1 | -4.65
CCn1c(S)nc2c(=O)oc3ccccc3c21 | 14
CCc1c(C#N)c(N)nc(SCc2ccccc2)c1C#N | 42.7
COc1ccc2nc3sc(C(=O)NCCC(C)C)cc3cc2c1 | -5.98
Fc1ccc2c(c1)c1nnc(S)nc1n2CCc1ccccc1 | 10.9
CC(C)CCNc1c(-c2cccc(Cl)c2)[nH]c2c(C#N)cnn12 | -4.71
CCn1cc2c(n1)-c1c(oc(C(=O)NCc3cccc(Br)c3)c1C)CC2 | 13.8
COc1ccc(C(=O)CC(=O)c2ccc(OC)c(OC)c2)c(O)c1 | 4.74
O=C(CNS(=O)(=O)c1ccc(Br)s1)N1CC=C(c2ccccc2)CC1 | 3.27

SMILES | % Inhibition @ 10 uM [%]
CCn1c2ccccc2n2cc(-c3ccc4c(c3)OCO4)nc12 | 0.486
CN(CCNC(=O)c1noc2c1COc1ccccc1-2)C1CCCCC1 | 2.73
Cc1sc2[nH]c(=S)n(-c3ccccc3)c(=O)c2c1C | 72.2
CN(CC(=O)NCc1cccs1)S(=O)(=O)c1ccc2[nH]c(-c3ccccc3)nc2c1 | 3.88
CC1CC2(C)CC(C(=O)O2)C1C(=O)O (stereo not drawn) | -1.76
CCN1CCc2c(sc3nc(S)nc(N)c23)C1 | 42.8
CCOC(=O)C1=NNC2C(=O)N(c3ccc(F)cc3)C(=O)C12 (stereo not drawn) | -5.48
CCOC(=O)c1cc2c(=O)n3ccccc3nc2n(CCOC)/c1=N\C(=O)C(C)(C)C | -2.04
Cc1ccc(CNC(=O)C2CCCN(S(=O)(=O)c3cccc4nonc34)C2)cc1 (stereo not drawn) | -0.668
CC(NC(=O)c1ccc(Br)cc1)C1COc2ccccc2O1 (stereo not drawn) | 3.24
COc1ccc(C(=O)/C=C/c2ccco2)cc1 | 60.2
Sc1nnc2[nH]c3ccccc3c2n1 | 56.9
N#CC1=C2SCN(Cc3ccccc3)CN2C(=O)CC1c1cccs1 (stereo not drawn) | 40.5
CCc1ccc(NC(=O)C2CCN(S(=O)(=O)c3cc(Cl)ccc3Cl)CC2)cc1 | -4.06
COc1ccc(C2=N/C(=C\C=C\c3ccccc3)C(=O)O2)cc1 | 7.01
CCC(C)C(NCCC(=O)c1ccc(Br)cc1)C(=O)O (stereo not drawn) | -7.23
Cc1oc2ncnc(N3CCOCC3)c2c1C(=O)N(C)Cc1ccco1 | 4.76
CCc1ccc2ncc(S(=O)(=O)c3ccccc3)c(N3CCCC3)c2c1 | -3.69
Cc1nc2ccccc2c2oc(C(=O)NCc3ccc(F)cc3)cc12 | 1.62
CCc1cccc(C)c1NC(=O)c1cc(OC)cc(OC)c1 | 15.2
CCOC(=O)c1sc2nc(N3CCOCC3)c3c(c2c1N)CCCC3 | -2.87
COc1cc(C2=N/C(=C\c3ccc(C(C)(C)C)cc3)C(=O)O2)cc(OC)c1OC | 84.3
CCOC(=O)c1noc2c1COc1ccccc1-2 | -1.51
COc1ccc(OC)c(NC(=O)c2ccc(OC(C)C)cc2)c1 | -1.88
COc1ccc(-c2nc3scc(CCNC(=O)c4cc(OC)c(OC)c(OC)c4)n3n2)cc1 | 5.49
Cn1c(=O)c2c(nc(CN3CCc4ccccc4C3)n2Cc2ccccc2)n(C)c1=O | -0.499
Cn1c(C2=CC(C)(C)NC(C)(C)C2)ccc1C1=CC(C)(C)NC(C)(C)C1 | -5.9

SMILES | % Inhibition @ 10 uM [%]
CCOC(=O)N1CCN(C(=O)Cc2cn(C)c3ccccc23)CC1 | 85.9
CCc1ccc(C2CC(=O)N3CN(C4CCCCC4)CSC3=C2C#N)cc1 (stereo not drawn) | 64.5
N#Cc1cnn(-c2cc(Oc3ccccc3)nc(-c3ccccc3)n2)c1N | -0.941
COc1ccc2cc3cc(C(=O)NCCN4CCN(Cc5ccccc5)CC4)sc3nc2c1 | 94.4
COc1ccc(Cl)cc1C(=O)Nc1ccc(Br)c(C)n1 | 70.4
COc1ccc2cc3cc(C(=O)NCCCN4CCN(C)CC4)sc3nc2c1 | 1.22
N#CC1=C(N)SC(N)=C(C#N)C1c1ccccc1 | 70.9
O=C(NC1CCCCC1)C1CCCN(S(=O)(=O)N2CCCCC2)C1 (stereo not drawn) | -4.99
CC(=O)C1=C(C)OC(N)=C(C#N)C1c1ccccc1[N+](=O)[O-] (stereo not drawn) | -1.29
COc1ccccc1CNC(=O)Cn1nc(C)n2c(cc3c(OC)cccc32)c1=O | -3.47
Cc1cc(/C=C2/SC(=O)N(C(C)C)C2=O)c(C)n1-c1ccncc1 | -0.68
CCc1c(C#N)c(SCC(=O)OC)nc2c1CCC2 | 4.16
O=[N+]([O-])c1c(NCCO)cc(Cl)c2nonc12 | 5.66
COc1ccccc1NC(=O)c1cc(OC)c(OC)c(OC)c1 | -5.67
CCCCC(=O)Nc1c(-c2ccccc2)nc2ccccn12 | -3.19
OC(COc1ccccc1Cl)CN1CCN(CC(O)COc2ccccc2Cl)CC1 (stereo not drawn) | 0.131
COc1cc(C2CC(=O)N3CN(C)CSC3=C2C#N)cc(OC)c1OC (stereo not drawn) | 3.77
COc1ccc2nc3sc(C(=O)NCCN(C)Cc4ccccc4)cc3cc2c1 | -2.12
Cc1cc(C)c(C)c(C2C(C#N)=C(N)SC(N)=C2C#N)c1C | 4.22
COc1cccc(C2CC(=O)N3CN(CCc4sccc4C)CSC3=C2C#N)c1 (stereo not drawn) | 56.9
O=c1c2c3c(sc2[nH]c(=S)n1C1CCCCC1)CCCC3 | 9.26
Cc1cccc(C)c1-n1c(C)cc(/C=C2\NC(=O)NC2=O)c1C | 4.83
COc1ccc(C2CC(=O)N3CN(Cc4cccnc4)CSC3=C2C#N)cc1 (stereo not drawn) | 46.3
CN1CCN(C(=O)Cn2nc(-c3ccc(Cl)cc3)c3ccccc3c2=O)CC1 | 2.95
